Only some compounds are listed: those with a hit (about 1.6% of all), similar ones and a draw of the others.
KCNQ2 enhance – potentiators of rat KCNQ2 potassium channel; O88943; CHO-K1 KCNQ2, FluxOR thallium flux fluorescence; hits give high values; B-score at 10 µM; 310,000 tested, 0.54% active; AID 2239;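 active = fluorescence ratio B-score at least 3 SD of library B-scores, with initial fluorescence B-score within 3 of them, cut at about 5.3 in these data; same plate scores as AID 2156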;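 note: B-score of peak minus minimum over baseline fluorescence ratio after K+ and Tl+ stimulus; positive B-score means potentiation of KCNQ2 with more thallium influx and brighter signal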
KCNQ2 block – inhibitors of rat KCNQ2 potassium channel | O88943 | CHO-K1 KCNQ2, FluxOR thallium flux, 20 min; hits give low values | B-score at 10 µM | 310,000 tested, 1.1% active;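 active = fluorescence ratio B-score at most minus 3 library SDs, with starting brightness B-score within 2 library SDs, cut at about -5.5 in these data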
Kir21 confirm – confirmation of mouse Kir2.1 potassium channel inhibitors | shares compounds with KCNQ2 enhance | Kir2.1-expressing cells, FluxOR thallium flux fluorescence; hits give low values | Tl flux remaining, % of negative control (hits give low values), % at 10 µM | 2,300 tested, 41% active | AID 2032;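 active = Primary-screen hit whose thallium flux fell at least 3 control SD below untreated wells in both duplicates, with normal baseline fluorescence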
Target sequence (P35561 whole entry, looked up): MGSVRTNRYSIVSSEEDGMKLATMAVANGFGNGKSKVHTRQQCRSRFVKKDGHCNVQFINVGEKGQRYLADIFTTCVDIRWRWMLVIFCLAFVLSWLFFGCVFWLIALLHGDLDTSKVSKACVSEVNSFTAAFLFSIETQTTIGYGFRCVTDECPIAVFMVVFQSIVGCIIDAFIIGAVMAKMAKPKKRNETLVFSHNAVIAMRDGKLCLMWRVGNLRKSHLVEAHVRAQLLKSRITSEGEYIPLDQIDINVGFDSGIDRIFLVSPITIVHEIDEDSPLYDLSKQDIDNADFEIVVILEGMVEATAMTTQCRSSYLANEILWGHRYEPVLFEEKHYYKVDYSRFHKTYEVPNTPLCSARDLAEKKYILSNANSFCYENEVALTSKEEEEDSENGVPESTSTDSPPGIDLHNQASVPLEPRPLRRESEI
HEK293 ctr – alters thallium flux in parental HEK293 cells, Kir2.1 counter-screen. shares compounds with KCNQ2 enhance. FluxOR thallium flux fluorescence; 0% = unstimulated blank wells. FluxOR signal as % of negative control (100 = no effect), % at 10 µM. 2,300 tested, 19% active. AID 2105;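 active = dye signal at least 3 control SD above or below untreated wells in both duplicates, raw fluorescence within 3, either direction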;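 note: percent is based on the flux ratio of peak minus minimum fluorescence over baseline F0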
CHO-K1 ctr – parental CHO-K1 activity in KCNQ2 potentiator counter-screen. 1,200 tested, 43% active. activity increase over 3SD of controls, % at 10 µM. AID 2282. parental CHO-K1 cells, FluxOR thallium flux fluorescence; zero = vehicle mean+3SD, 100% = vehicle-minus-blank window. shares compounds with KCNQ2 enhance;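 active = signal rise of at least 3 SD above the untreated control mean, in both duplicate wells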;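 note: counter screen of KCNQ2 potentiator hits so any rise reflects channel-independent effects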
KCNQ1 sel pot – human KCNQ1 counter-target activity of KCNQ2 potentiators. shares compounds with KCNQ2 enhance. CHO KCNQ1 stable, FluxOR thallium flux fluorescence; beyond 3SD, as % of vehicle-control signal. activation over 3SD threshold, % at 10 µM. 1,200 tested, 28% active. AID 2283;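 active = fluorescence ratio rise of at least 3 SD of vehicle wells above their mean, in both replicate wells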
KCNQ2 pot conf – rat KCNQ2 channel potentiator confirmation; shares compounds with KCNQ2 enhance; CHO-KCNQ2 cells, FluxOR thallium flux fluorescence; potentiation, less the hit threshold, % at 10 µM; 1,200 tested, 68% active;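 active = fluorescence ratio rising 3 SD or more over the vehicle control mean in both replicates, plus primary screen hit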;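 note: peak minus minimum thallium fluorescence divided by baseline after K/Tl stimulus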
Kir21 spec – mouse Kir2.1 off-target activity of KCNQ2 potentiators; shares compounds with KCNQ2 enhance; HEK293 Kir2.1, FluxOR thallium flux fluorescence; activity over 3SD threshold, % at 10 µM; 1,200 tested, 2% active;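 active = fluorescence ratio rise of at least 3 SD above the vehicle-control mean, seen in both replicates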
KCNQ2 W236L pot – KCNQ2 potentiators acting on retigabine-insensitive rat KCNQ2 W236L mutant; CHO KCNQ2-W236L, automated patch clamp current; shares compounds with KCNQ2 enhance; current increase over 3SD of negative controls (%), hits give high values, % at 25 µM; 940 tested, 10% active; AID 2558;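 active = current increase at least 3 SD of the untreated controls above them in both duplicate recordings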
Numbers stand for hits; n = inactive; x = not tested or not shown.

SMILES | KCNQ2 enhance | KCNQ2 block | Kir21 confirm | HEK293 ctr | others
CN1CCN(NC(=O)c2cc(Br)ccc2Cl)CC1 | x | n | x | x
c1ccc(C(c2nnnn2C2CCCC2)N2CCN(c3nc4ccccc4s3)CC2)cc1 (stereo not given) | x | n | x | x
COc1ccc2cc(OCC(=O)NNC(=O)Nc3ccc(F)cc3)ccc2c1 | n | n | x | x
CCCOc1cccc(-c2cc(C(=O)NN)c3ccccc3n2)c1 | n | n | x | x
CCc1ccc(C(C)NC(=S)NC2CCCCC2)cc1 (stereo not given) | 20 | n | n | n | CHO-K1 ctr=15;KCNQ1 sel pot=7.8;KCNQ2 pot conf=72;Kir21 spec=n;KCNQ2 W236L pot=n
Cc1ccccc1-c1nc2ccc(Cl)cc2c(=O)n1O | x | n | x | x
CCC1C(=O)NCCN1C(=O)c1ccc2nc(Cc3cccc(Cl)c3)oc2c1 (stereo not given) | x | n | x | x
COc1ccc(CC(=O)Nc2ccccc2Oc2ccccc2)cc1 | 10 | n | n | n | CHO-K1 ctr=n;KCNQ1 sel pot=n;KCNQ2 pot conf=17;Kir21 spec=n;KCNQ2 W236L pot=n
Cc1ccc(-c2nc(NC(=O)CSc3cc(C)c4ccccc4n3)ns2)cc1 | x | n | x | x
COc1ccc(Cl)cc1NC(=O)NCc1ccc2c(c1)OCO2 | n | n | x | x
N=c1n(CCN2CCCCC2)c2ccccc2n1CC(O)c1ccc(Cl)c(Cl)c1 (stereo not given) | x | n | 36.0% | 64.5%
CC(=O)c1cc(CN2CCN(C3CCCCC3)C(CCO)C2)cs1 (stereo not given) | x | n | x | x
NC(=O)C1=C[C@@H](C2CCCCC2)C[C@@H](OCc2ccc(CO)cc2)O1 | n | n | 52% | n
Cc1ccc(S(=O)(=O)C2CS(=O)(=O)CC2O)cc1 (stereo not given) | n | n | x | x
O=C(c1cc2ccccc2oc1=O)N(Cc1ccccc1F)C1CCS(=O)(=O)C1 (stereo not given) | x | n | x | x
O=C(Nc1ccccc1N1CCOCC1)c1cc2c(s1)CCCCC2 | x | n | x | x
COc1cccc2sc(Nc3nc(-c4ccccn4)cs3)nc12 | 21 | n | n | n | CHO-K1 ctr=n;KCNQ1 sel pot=n;KCNQ2 pot conf=n;Kir21 spec=n;KCNQ2 W236L pot=n
COc1ccc2oc(=N)c(C(=O)Nc3ccc(C)cc3)cc2c1 | x | n | x | x
COC(=O)N/N=C/c1cc(Br)ccc1O | x | n | x | x
Cc1cc(C)cc(NS(=O)(=O)c2ccc(-c3cnc(C4CC4)o3)cc2)c1 | x | n | x | x
COC(=O)C1=NN(C(=O)c2ccc(Cl)cc2)C(O)(c2ccccc2)C1 (stereo not given) | 7.2 | n | n | 424% | CHO-K1 ctr=n;KCNQ1 sel pot=95;KCNQ2 pot conf=55;Kir21 spec=n;KCNQ2 W236L pot=n
CCC(C)NS(=O)(=O)c1ccc(OCC(=O)NCc2ccccn2)cc1 (stereo not given) | n | n | x | x
COc1ccc(C2=NS(=O)(=O)N(C)C(C(=O)N3CCCCC3C)=C2)cc1 (stereo not given) | x | n | x | x
O=C1NN(c2ccccc2)C(=O)/C1=C/c1coc2ccccc2c1=O | x | n | x | x
C=CCn1c(SCc2cccc(C#N)c2)nnc1-c1ccccc1O | n | n | 52.0% | n
SMILES | KCNQ2 enhance | KCNQ2 block | Kir21 confirm | HEK293 ctr | others
O=C(Nc1ccccc1)c1cc(S(=O)(=O)N2CCSCC2)ccc1Cl | x | n | x | x
Cc1ccc(C(=O)NCCN2C3=NC[C@H](C(C)C)N3C[C@H]2Cc2ccc(O)cc2)cc1Br | x | n | x | x
CSc1ccccc1NC(=O)Nc1cccc(Cl)c1C | n | n | x | x
COc1cccc(CN(C)C(=O)c2ccc(Oc3ccccc3)cc2)c1OC | x | n | x | x
COC(=O)C1=NN(C(=O)c2ccccc2)C(C)(O)C1 (stereo not given) | n | n | x | x
COC(C[C@H]1O[C@H]1[C@H](O)[C@H](C)OCc1ccccc1)OC | n | n | x | x
O=C(CSc1nc2ccsc2c(=O)n1NC(=O)c1ccccc1)Nc1nccs1 | x | n | x | x
CCc1ccc(CN2CCCC(C(=O)Nc3ccccc3-c3ccc(OC)cc3)C2)o1 (stereo not given) | n | -6.14 | n | n
COc1ccc2oc(C(=O)OCC(=O)N(C)CC(=O)Nc3ccc(C)cc3)c(C)c2c1 | 7.4 | n | n | n | CHO-K1 ctr=31.6;KCNQ1 sel pot=n;KCNQ2 pot conf=n;Kir21 spec=n
Cc1ccc(OCC(=O)N2N=C(C(F)(F)F)CC2(O)C(C)(C)C)cc1C (stereo not given) | x | n | x | x
Cc1cc(=O)oc2c(C)c(OC(C)C(=O)NCc3ccccn3)ccc12 (stereo not given) | n | n | x | x
Cc1ccc(NC(=O)N(Cc2cccnc2)Cc2ccco2)cc1C | x | n | x | x
COc1ccccc1NC(=S)NCCSc1ccc(Cl)cc1 | x | n | x | x
COc1ccc(-c2ccc(SCC(=O)NC3CCCCC3)nn2)cc1OC | n | n | x | x
COC(=O)CNC(c1ccccc1)c1cc(C)ccc1NS(=O)(=O)c1ccc(C)cc1 (stereo not given) | x | n | x | x
Cc1cccc(C(=O)NCCC(=O)Nc2ccc(F)c([N+](=O)[O-])c2)c1 | n | n | x | x
CCCCCCCCC[n+]1cccc2c3ccccc3ccc21 | x | n | 6.5% | n
COc1ccc(CCN(C)C(=O)Cn2c(=O)oc3ccccc32)cc1OC | x | n | x | x
Cc1cc(C)nc(NC(=O)c2cc(-c3ccc(C)s3)nc3ccccc23)c1 | x | n | x | x
COc1ccc(OC)c(C(C)NC(=O)Nc2ccccc2)c1 (stereo not given) | 9.56 | n | x | x | CHO-K1 ctr=n;KCNQ1 sel pot=n;KCNQ2 pot conf=32.6;Kir21 spec=n;KCNQ2 W236L pot=n
Cc1ccc(Oc2ccc(NC(=O)c3ccco3)cc2)cc1 | 13.9 | n | n | 73.0% | CHO-K1 ctr=n;KCNQ1 sel pot=n;KCNQ2 pot conf=32.7;Kir21 spec=n;KCNQ2 W236L pot=18.8%
COc1ccc(C(C(=O)NC(C)(C)C)N(C(=O)CCC(=O)Nc2cc(C)on2)c2cccc(F)c2)cc1 (stereo not given) | 5.6 | n | n | n | CHO-K1 ctr=n;KCNQ1 sel pot=n;KCNQ2 pot conf=n;Kir21 spec=n
Cc1cc(C)c(S(=O)(=O)NCc2ccc3c(c2)OCO3)cc1C | x | n | x | x
O=C(OCCN1CCOCC1)c1ccc2c(c1)OCCO2 | x | n | x | x
N=c1n(CCN2CCCCC2)c2ccccc2n1CC(O)c1cccc(Br)c1 (stereo not given) | x | n | 39.5% | n
CC(C)C1Nc2ccc(C(=O)NCCCN3CCOCC3)cc2NC1=O (stereo not given) | x | n | x | x
COc1ccc(OCC(=O)N(Cc2sccc2C)C2CCS(=O)(=O)C2)cc1 (stereo not given) | n | n | x | x
CCc1cc(C(=O)NCC2CCCO2)sc1C (stereo not given) | n | n | x | x

Source: PubChem (Johns Hopkins Ion Channel Center)
